Source: PubChem BioAssay (NCATS)
Records with an inconclusive call do not appear. Active and inactive are the calls of the source. Unless noted, calls come from the whole dose curve; as a rule, active = well fitted curve in the direction sought with a large enough effect; inconclusive = small, poorly fitted or top-dose-only effect, or another doubt; inactive = no such curve, though single readings can be large; an effect the other way counts as inactive or inconclusive.

Assays:
[1] = Validation screen for small molecules that induce genotoxicity in human embryonic kidney (HEK293T) cells expressing luciferase-tagged ELG1 (AID 493106); note: potency is the fitted concentration of half-maximal effect
Method in brief: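 Cells were dispensed at 2,000 per well, then 23 nL compound or DMSO was pinned in. After 16 hr at 37 °C and 5% CO2, ONE-Glo reagent was added. Luciferase activity was measured following 30 min at room temperature.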

[2] = target: ATPase family AAA domain-containing protein 5 (Homo sapiens) (UniProt Q96QE3); experiment: Validation screen for small molecules that inhibit ELG1-dependent DNA repair in human embryonic kidney (HEK293T) cells expressing luciferase-tagged ELG1 (AID 493107); note: nearly all actives have a fitted effect of over 70% in size; note: potency is the fitted concentration of half-maximal effect
Method in brief: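 Cells are dispensed in 1536-well format, then 5-fluorouridine and compound are pinned in. After a 16 hr incubation at 37 °C and 5% CO2, ONE-Glo is added and luciferase measured on a CCD imager.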

[3] = Nrf2 qHTS screen for inhibitors: Validation (AID 493153; active = well fitted inhibition curve with a large enough effect in the main read-out, with a control signal flat, not every such curve was filed as active); conditions: Potency: luciferase luminescence; viability change: measured here: cytotoxicity max response
Method in brief: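 A549 ARE_Fluc, 5% FBS OPTI-MEM; cpd titration, 18-24 h, 37°C/5% CO2. Read 1: CellTiter-Fluor (Ex 405/Em 525), cytotox. Read 2: luciferase lum, Nrf2 activity.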

[4] = qHTS for Inhibitors of Cell Surface uPA Generation: Validation Assay (AID 493164);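 note: RAW 264.7 macrophage cells exposed to compound for 18 h; 0% is about no effect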
Method in brief: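 ATP-Lite luminescence read-out: ATP remains high when uPA activity-dependent LF translocation into the cytoplasm is blocked. RAW 264.7 cells, 18 h compound exposure at 37 C; 7-point titration, 2.45 nM to 38.3 uM final.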

[5] = target: Galactokinase (Homo sapiens) (UniProt P51570); experiment: qHTS Validation Assay for Inhibitors of Human Galactokinase (GALK) (AID 493189); note: 0% is about no effect
Method in brief: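 5 nM GALK / 100 uM galactose / 35 uM ATP, 20 mM HEPES pH8.0, 5 mM MgCl2, 60 mM NaCl, 1 mM DTT, 0.01% BSA (final). RT 1 h; Kinase-Glo Plus luminescence.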

[6] = Validation screen for small molecules that induce DNA re-replication in SW480 colon adenocarcinoma cells (AID 504364); note: potency is the fitted concentration of half-maximal effect
Method in brief: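 Image-based qHTS: compounds were incubated with SW480 cells for 48 hr, nuclei stained with Hoechst, and per-nucleus fluorescence intensity scanned to flag cells with excess DNA content.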

[7] = target: Thyrotropin-releasing hormone receptor (Homo sapiens) (UniProt P34981); experiment: qHTS for Small Molecule Agonists and Allosteric Enhancers of Human TRH Receptor: Validation Screen for Agonists (AID 493127;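 active = calcium activation more than 3 SD above the typical response in the agonist read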;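 note: intracellular calcium rise by fluo-8 fluorescence before TRH EC20 addition; 0% is about no effect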); conditions: TRH receptor agonist cell assay; at 2 µM; stronger effect = higher value
Method in brief: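 Compounds are added by online pintool to dye-loaded TRHR cells while fluorescence is recorded every second. A rise in calcium signal during the agonist read marks activation; a later 10 nM TRH addition (EC20) serves the separate enhancer mode.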

Sequence of Thyrotropin-releasing hormone receptor (Homo sapiens) (P34981 whole entry, looked up): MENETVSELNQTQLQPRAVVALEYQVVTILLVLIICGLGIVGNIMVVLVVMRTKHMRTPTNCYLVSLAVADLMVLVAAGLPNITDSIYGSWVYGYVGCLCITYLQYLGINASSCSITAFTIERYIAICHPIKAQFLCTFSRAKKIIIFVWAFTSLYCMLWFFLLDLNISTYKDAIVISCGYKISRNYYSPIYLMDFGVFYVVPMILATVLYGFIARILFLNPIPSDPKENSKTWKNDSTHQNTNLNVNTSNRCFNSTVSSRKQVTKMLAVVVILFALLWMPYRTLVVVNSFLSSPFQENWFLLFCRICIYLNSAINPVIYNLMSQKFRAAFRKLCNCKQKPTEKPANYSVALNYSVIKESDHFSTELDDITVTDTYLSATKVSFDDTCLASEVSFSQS
Sequence of ATPase family AAA domain-containing protein 5 (Homo sapiens) (Q96QE3 whole entry, looked up, the tested form may be a part): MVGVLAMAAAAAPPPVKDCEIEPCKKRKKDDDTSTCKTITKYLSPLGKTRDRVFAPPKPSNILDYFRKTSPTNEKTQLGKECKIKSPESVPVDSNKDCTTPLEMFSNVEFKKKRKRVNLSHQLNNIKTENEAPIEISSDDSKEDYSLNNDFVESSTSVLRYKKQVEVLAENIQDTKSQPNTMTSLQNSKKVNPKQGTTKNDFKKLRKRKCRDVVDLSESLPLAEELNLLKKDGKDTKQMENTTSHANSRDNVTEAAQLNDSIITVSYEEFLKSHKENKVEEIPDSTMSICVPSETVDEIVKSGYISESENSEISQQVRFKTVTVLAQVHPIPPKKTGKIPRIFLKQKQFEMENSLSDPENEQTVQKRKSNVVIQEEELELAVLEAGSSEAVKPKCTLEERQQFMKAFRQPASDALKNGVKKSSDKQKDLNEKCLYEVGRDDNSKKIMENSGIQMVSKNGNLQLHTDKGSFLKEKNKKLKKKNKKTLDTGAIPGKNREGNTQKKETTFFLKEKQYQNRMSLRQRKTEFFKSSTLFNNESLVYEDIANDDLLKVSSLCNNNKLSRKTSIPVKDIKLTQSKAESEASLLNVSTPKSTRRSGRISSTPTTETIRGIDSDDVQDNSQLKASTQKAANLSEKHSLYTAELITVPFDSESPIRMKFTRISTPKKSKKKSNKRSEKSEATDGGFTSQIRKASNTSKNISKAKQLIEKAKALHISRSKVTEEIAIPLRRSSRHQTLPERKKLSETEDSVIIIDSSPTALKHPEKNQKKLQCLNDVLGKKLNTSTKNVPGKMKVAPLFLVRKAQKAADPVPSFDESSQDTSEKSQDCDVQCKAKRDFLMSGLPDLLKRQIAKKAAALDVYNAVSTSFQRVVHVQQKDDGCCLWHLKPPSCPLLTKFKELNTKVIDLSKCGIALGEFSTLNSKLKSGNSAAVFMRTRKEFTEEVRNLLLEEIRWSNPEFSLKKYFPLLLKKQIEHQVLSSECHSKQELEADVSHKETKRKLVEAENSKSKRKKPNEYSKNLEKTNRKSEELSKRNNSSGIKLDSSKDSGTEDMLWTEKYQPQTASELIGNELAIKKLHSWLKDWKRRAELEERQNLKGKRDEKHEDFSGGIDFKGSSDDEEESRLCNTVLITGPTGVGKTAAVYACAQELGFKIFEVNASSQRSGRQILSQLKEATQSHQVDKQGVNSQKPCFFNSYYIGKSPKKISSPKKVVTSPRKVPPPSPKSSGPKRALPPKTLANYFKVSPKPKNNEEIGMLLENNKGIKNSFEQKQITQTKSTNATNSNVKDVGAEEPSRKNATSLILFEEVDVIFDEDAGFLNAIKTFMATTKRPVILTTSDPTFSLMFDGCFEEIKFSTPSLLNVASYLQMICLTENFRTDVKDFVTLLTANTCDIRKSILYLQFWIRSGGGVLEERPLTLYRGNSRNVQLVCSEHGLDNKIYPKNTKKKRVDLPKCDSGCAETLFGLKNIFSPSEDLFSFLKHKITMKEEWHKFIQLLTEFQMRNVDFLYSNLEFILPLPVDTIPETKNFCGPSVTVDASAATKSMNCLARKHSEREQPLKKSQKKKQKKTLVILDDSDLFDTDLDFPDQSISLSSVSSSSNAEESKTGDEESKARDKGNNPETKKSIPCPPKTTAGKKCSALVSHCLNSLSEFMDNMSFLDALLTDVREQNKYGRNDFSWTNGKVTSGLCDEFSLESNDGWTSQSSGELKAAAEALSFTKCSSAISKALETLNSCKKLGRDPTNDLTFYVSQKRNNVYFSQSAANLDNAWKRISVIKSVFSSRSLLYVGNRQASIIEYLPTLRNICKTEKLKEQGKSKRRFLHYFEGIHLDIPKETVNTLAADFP
Sequence of Galactokinase (Homo sapiens) (P51570 whole entry, looked up): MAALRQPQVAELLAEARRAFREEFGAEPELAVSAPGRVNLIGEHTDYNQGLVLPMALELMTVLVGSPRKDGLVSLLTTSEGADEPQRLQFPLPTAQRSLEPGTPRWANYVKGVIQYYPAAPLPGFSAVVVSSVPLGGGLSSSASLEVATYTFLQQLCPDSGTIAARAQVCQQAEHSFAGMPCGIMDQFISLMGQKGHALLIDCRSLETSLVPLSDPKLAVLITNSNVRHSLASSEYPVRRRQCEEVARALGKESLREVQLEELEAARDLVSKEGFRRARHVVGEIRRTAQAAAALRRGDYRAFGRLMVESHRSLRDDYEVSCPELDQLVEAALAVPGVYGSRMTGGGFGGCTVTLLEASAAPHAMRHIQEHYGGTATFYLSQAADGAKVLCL

O=C(c1ccc(F)cc1)C1CCN(CCn2c(=O)[nH]c3ccccc3c2=O)CC1
inactive: Potency [1] | Potency [2] | Potency [3] | outcome [4] | Potency [5] | Potency [6]
2.61%: viability change [3]

Cn1ccc2cc3c(cc21)CCN3C(=O)Nc1cccnc1
inactive: Potency [2] | activation [7] 0.875% | Potency [3] | outcome [4] | Potency [5] | Potency [6]
-2.16%: viability change [3]

CN1CCN(C2=Nc3cc(Cl)ccc3Nc3ccccc32)CC1
inactive: Potency [1] | activation [7] 3.31% | Potency [3] | outcome [4] | Potency [5] | Potency [6]
-10.5%: viability change [3]

O=C(C1CCCCC1)N1CC(=O)N2CCc3ccccc3C2C1 (configuration not stated)
inactive: Potency [1] | Potency [2] | activation [7] 0.312% | outcome [4] | Potency [5] | Potency [6]

CN(C)CCCN1c2ccccc2CCc2ccc(Cl)cc21
-5.04%: viability change [3]
inactive: Potency [1] | activation [7] 1.88% | Potency [3] | outcome [4] | Potency [5] | Potency [6]

O=c1c(-c2ccc(O)cc2)coc2cc(O)cc(O)c12
active: Potency [1] 9.2 µM
inactive: Potency [3] | outcome [4] | Potency [5] | Potency [6]
-6.66%: viability change [3]

NS(=O)(=O)c1cc2c(cc1Cl)NCNS2(=O)=O
inactive: Potency [1] | activation [7] 0.938% | Potency [3] | outcome [4] | Potency [5] | Potency [6]
-1.09%: viability change [3]

O=C1Cc2cc(CCN3CCN(c4nsc5ccccc45)CC3)c(Cl)cc2N1
inactive: Potency [1] | Potency [3] | outcome [4]
active: Potency [2] 9.2 µM
-17.6%: viability change [3]

O=C(Nc1ccc([N+](=O)[O-])cc1Cl)c1cc(Cl)ccc1O
inactive: Potency [1] | outcome [4] | Potency [5]

COc1cc2nc(N3CCN(C(=O)C4COc5ccccc5O4)CC3)nc(N)c2cc1OC (configuration not stated)
-11.8%: viability change [3]
inactive: Potency [1] | Potency [3] | outcome [4] | Potency [5] | Potency [6]
active: Potency [2] 23.1 µM

CC(COc1ccccc1)N(CCCl)Cc1ccccc1 (configuration not stated)
inactive: Potency [1] | Potency [2] | outcome [4] | Potency [5] | Potency [6]

OCCN(CCO)c1nc(N2CCCCC2)c2nc(N(CCO)CCO)nc(N3CCCCC3)c2n1
inactive: Potency [1] | activation [7] 25.4% | outcome [4] | Potency [5] | Potency [6]
active: Potency [2] 0.231 µM

CCCCc1oc2ccccc2c1C(=O)c1cc(I)c(OCCN(CC)CC)c(I)c1
8.23%: viability change [3]
inactive: Potency [1] | activation [7] 1.56% | Potency [3] | Potency [5] | Potency [6]

COC(=O)Nc1nc2ccc(C(=O)c3cccs3)cc2[nH]1
active: Potency [1] 2.31 µM | Potency [6] 116 nM
inactive: Potency [2] | Potency [3] | outcome [4] | Potency [5]
-18.1%: viability change [3]

CNCCCC12CCC(c3ccccc31)c1ccccc12
inactive: Potency [1] | activation [7] 3.31% | Potency [3] | outcome [4] | Potency [5] | Potency [6]
1.81%: viability change [3]

COc1ccc(CCN(C)CCCC(C#N)(c2ccc(OC)c(OC)c2)C(C)C)cc1OC (configuration not stated)
inactive: activation [7] 7.06% | outcome [4]

COc1ccc2c(c1)c(CC(=O)O)c(C)n2C(=O)c1ccc(Cl)cc1
inactive: Potency [1] | Potency [2] | outcome [4] | Potency [5] | Potency [6]

O=C(CCCN1CCC(O)(c2ccc(Cl)cc2)CC1)c1ccc(F)cc1
inactive: Potency [1] | activation [7] 4.81% | Potency [3] | outcome [4] | Potency [5] | Potency [6]
2.46%: viability change [3]

CCOC(=O)c1ncn2c1CN(C)C(=O)c1cc(F)ccc1-2
2.56%: viability change [3]
inactive: Potency [1] | Potency [2] | Potency [3] | outcome [4] | Potency [5] | Potency [6]

CC(C)Cc1ccc(C(C)C(=O)O)cc1 (configuration not stated)
inactive: Potency [1] | Potency [2] | activation [7] 0.375% | Potency [3] | outcome [4] | Potency [6]
7.62%: viability change [3]

CN1CCC(=C2c3ccccc3CC(=O)c3sccc32)CC1
-3.17%: viability change [3]
inactive: Potency [1] | Potency [2] | Potency [3] | outcome [4] | Potency [5] | Potency [6]

CN1CCN2c3ccccc3Cc3ccccc3C2C1 (configuration not stated)
inactive: Potency [1] | activation [7] -4.88% | Potency [3] | Potency [6]
-3.01%: viability change [3]

Cc1ccccc1N1C(=O)c2cc(S(N)(=O)=O)c(Cl)cc2NC1C (configuration not stated)
10.1%: viability change [3]
inactive: Potency [1] | Potency [2] | Potency [3] | outcome [4] | Potency [5] | Potency [6]

CC(C)C(=O)Nc1ccc([N+](=O)[O-])c(C(F)(F)F)c1
inactive: Potency [2] | activation [7] -0.438% | outcome [4] | Potency [5] | Potency [6]

COc1ccc2[nH]cc(CCNC(C)=O)c2c1
-12.9%: viability change [3]
inactive: Potency [1] | activation [7] -2.38% | Potency [3] | outcome [4] | Potency [5] | Potency [6]
